# From PubChem
# Shown are actives, neighbours in structure and some others; about 1.4% of the full set was active somewhere.
# AmpC inh no detg = inhibitors of E. coli AmpC beta-lactamase without detergent; Potency, µM (titrated, usually from 57.1 µM), for the others: at the highest dose activity change, negative = inhibition, most hits filed as inhibitors; hit rate 0.52% among 330,000; AmpC nitrocefin hydrolysis, absorbance 480 nm, 0.0001% Triton; P00811;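 further: plate controls were no compound for no effect and no enzyme for full effect; nearly all actives have a fitted effect of over 20% in size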
# Target sequence (P00811 whole entry, looked up): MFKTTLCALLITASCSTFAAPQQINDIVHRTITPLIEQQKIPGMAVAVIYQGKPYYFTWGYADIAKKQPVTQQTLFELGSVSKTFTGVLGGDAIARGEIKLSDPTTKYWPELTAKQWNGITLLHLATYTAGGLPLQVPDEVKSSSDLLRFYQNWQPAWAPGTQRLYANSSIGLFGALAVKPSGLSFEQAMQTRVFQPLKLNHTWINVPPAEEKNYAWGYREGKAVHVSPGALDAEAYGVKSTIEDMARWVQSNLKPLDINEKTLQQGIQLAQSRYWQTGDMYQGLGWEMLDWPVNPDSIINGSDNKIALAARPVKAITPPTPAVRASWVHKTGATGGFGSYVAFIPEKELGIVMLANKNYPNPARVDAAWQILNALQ
#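 20 mM phosphate pH 7.0 + 0.01% (detergent screen) or 0.0001% Triton X-100; 5.3 nM AmpC reagent; cpd preinc 15 min RT; nitrocefin (800 uM stock) to start; A480 q20 s × 4 min; Activity was normalised to no-enzyme and no-compound control wells.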
# Giardia FBPA inh-1 = blocks Giardia fructose-bisphosphate aldolase activity | A8B2U2 | purified Giardia FBPA | Potency, µM (doses to about 59.6 µM), without a hit: at the highest dose activity, negative = inhibition, usual class: inhibitors | hit rate 0.71% among 290,000 | AID 2451; further: nearly all actives have a fitted effect of over 55% in size
# Target sequence (A8B2U2 whole entry, looked up): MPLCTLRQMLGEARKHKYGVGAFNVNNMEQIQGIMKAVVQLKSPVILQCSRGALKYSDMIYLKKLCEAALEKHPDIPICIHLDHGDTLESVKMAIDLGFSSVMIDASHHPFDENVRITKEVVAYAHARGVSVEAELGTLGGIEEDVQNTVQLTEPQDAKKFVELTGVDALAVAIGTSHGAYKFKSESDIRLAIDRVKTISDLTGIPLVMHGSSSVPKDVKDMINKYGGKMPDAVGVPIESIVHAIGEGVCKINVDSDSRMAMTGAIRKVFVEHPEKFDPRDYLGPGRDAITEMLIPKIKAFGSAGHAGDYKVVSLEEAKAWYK
#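 40 nM FBPA preincubated 10 min at RT with compound (up to 57.5 uM final), then substrate plus GAPDH/TPI/NAD/arsenate coupling and diaphorase/resazurin added. Fluorescence read after 20 min at RT, 525/598 nm.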
# TbPYK inhibitor = inhibitors of Trypanosoma brucei pyruvate kinase. hit rate 0.12% among 410,000. TbPYK enzyme, Kinase-Glo Plus ATP luminescence, 45 min. AID 624173. Q57TT1. Potency, µM (series often up to 76.8 µM), without a hit: top-dose activity, negative = inhibition, most hits filed as inhibitors; further: nearly all actives have a fitted effect of over 50% in size
#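 TbPYK + substrate in 50 mM TEA pH 7.2, 100 mM KCl, 10 mM MgCl2, 0.05% BSA, 0.01% Tween-20; cpd pinned; ADP 130 uM final; 45 min RT; Kinase-Glo Plus 10 min; luminescence endpoint.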
# LmPK inh = blocks Leishmania mexicana pyruvate kinase activity. Q27686. purified LmPK, Kinase-Glo ATP luminescence, 1 h. Potency, µM (highest dose often 57.5 µM), inactives show top-dose activity change, negative = inhibition, most hits filed as inhibitors. hit rate 0.37% among 290,000. AID 1721
#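 ATP generated from ADP (0.1 mM) and PEP (0.5 mM) by 0.1 nM LmPK over 1 h at room temperature (pH 7.2 imidazole buffer) was detected by coupled luciferase luminescence. Values were normalized to uninhibited and no-enzyme wells.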
# AmpC detergent = blocks E. coli AmpC beta-lactamase in detergent assay | Potency, µM (highest dose often 114 µM), for inactives: top-dose activity change, negative = inhibition, actives largely listed as inhibitors | hit rate 0.041% among 370,000 | P00811 | AmpC hydrolysis of nitrocefin, absorbance 480 nm, 0.01% Triton | AID 485294;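 further: 0% = no-compound wells and -100% = no-enzyme wells; nearly all actives have a fitted effect of over 25% in size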
#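 AmpC (5.3 nM in the dispensed reagent) in 20 mM phosphate pH 7.0 with 0.01% (detergent screen) or 0.0001% Triton X-100 was preincubated with compounds for 15 min at room temperature. Nitrocefin was then added from an 800 uM solution, and hydrolysis was followed at 480 nm.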
# RE007 growth inh = less growth of the S. pombe RE007 Vpr strain; S. pombe RE007 Vpr strain, BacTiter-Glo ATP luminescence, 24 h; Potency, µM (titrated, usually from 92.2 µM), without a hit: at the highest dose activity change, negative = less growth, actives largely listed as inhibitors; hit rate 0.21% among 360,000; AID 651644; active means well fitted falling curve with a large enough effect; inconclusive means small, poorly fitted or top-dose-only effect; inactive means no such curve, though single readings can be large or run the other way; further: nearly all actives have a fitted effect of over 50% in size
#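 Fission yeast RE007 carrying one integrated HIV-1 vpr copy, seeded at OD 0.01 in PMG+AL medium with 23 nL pinned compound. Grown 24 h at 30 degrees; viability read by BacTiter-Glo luminescence after 5 min.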
# Giardia growth = Giardia lamblia growth inhibition. Giardia lamblia trophozoite growth inhibition. shares compounds with Giardia FBPA inh-1. Potency, µM (highest dose often 57.5 µM), without a hit: top-dose activity change, negative = inhibition, most hits filed as inhibitors. hit rate 5% among 1,500;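 further: trophozoites exposed to compound for 48 h at 37 °C; nearly all actives have a fitted effect of over 70% in size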
# Mammal cell tox = mammalian cytotoxicity of Giardia aldolase inhibitor hits; shares compounds with Giardia FBPA inh-1; mammalian cell viability counter-screen, qHTS; Potency, µM (doses to about 57.5 µM), inactives show at the top dose viability change, negative = toxicity, most hits filed as inhibitors; hit rate 4% among 1,500; AID 2786;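 further: Chinese hamster ovary cells used as mammalian cytotoxicity surrogate; viability measured as cellular ATP by luminescence; compound exposure lasted 48 h before reading; nearly all actives have a fitted effect of over 60% in size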
# Giardia FBPA inh-2 = confirmation of Giardia fructose-bisphosphate aldolase inhibitors | shares compounds with Giardia FBPA inh-1 | purified Giardia aldolase enzyme activity, qHTS | Potency, µM (highest dose often 57.5 µM), for inactives: at the highest dose activity change, negative = inhibition, usual class: inhibitors | hit rate 5% among 1,500; further: nearly all actives have a fitted effect of over 45% in size
# Rabbit aldolase = rabbit FBP aldolase inhibition by Giardia aldolase hits. Potency, µM (top dose mostly 57.5 µM), inactives show at the highest dose activity, negative = inhibition, usual class: inhibitors. Rabbit muscle FBPA enzyme inhibition, selectivity counter-screen. shares compounds with Giardia FBPA inh-1. hit rate 4% among 1,500; further: nearly all actives have a fitted effect of over 60% in size
# GAPDH counter = GAPDH inhibition flagged for Giardia aldolase hits. shares compounds with Giardia FBPA inh-1. GAPDH coupling enzyme counterscreen, biochemical, qHTS. Potency, µM (doses to about 57.5 µM), without a hit: top-dose activity change, negative = inhibition, hits mostly inhibitors. hit rate 6% among 1,500. AID 2795; further: nearly all actives have a fitted effect of over 55% in size
# The depositor's hits bear a star; ? = inconclusive; nt = no result shown; [ ] = dose if it differs, or a comment. Unless noted, the call rests on the fitted dose curve; in most records, active means well fitted curve in the direction sought with a large enough effect; inconclusive means small, poorly fitted or top-dose-only effect, or another doubt; inactive means no such curve, though single readings can be large; an effect the other way counts as inactive or inconclusive. Unless noted, on the % scale 0 is the no-effect control and ±100 the full control effect; potency means the concentration at half of the fitted maximal effect.
SMILES,AmpC inh no detg,Giardia FBPA inh-1,TbPYK inhibitor,LmPK inh,AmpC detergent,RE007 growth inh,Giardia growth,Mammal cell tox,Giardia FBPA inh-2,Rabbit aldolase,GAPDH counter
CC1(C)CC(=O)c2cc(-c3nc(-c4ccccc4)cs3)c(=O)[nH]c2C1,nt,nt,-2%,nt,17%,nt,nt,nt,nt,nt,nt
Cc1cc(C)n(CC(=O)NC2C(=O)N3C(C(=O)O)=C(CSc4nnc(C)s4)CSC23)n1 (stereo not drawn),-5%,13µM*,-6%,14%,0%,-13%,3%,-2%,-1%,6%,1%
C=CCn1c(O)c(/C=N/NC(=O)CCCC)c(=O)[nH]c1=S,-19%,7.1µM*,3%,-3%,1%,4%,-12%[10.4 µM],2%,4%,-10%,-2%
CN1c2ccccc2-c2nc(SCC(=O)Nc3ccccc3)ncc2S1(=O)=O,nt,nt,2%,nt,-2%,nt,nt,nt,nt,nt,nt
CCc1nnc(N/N=C/c2cccs2)n1N,-30%,5µM*,-7%,0%,-7%,-10%,?,?,13µM*,13µM*,13µM*
COc1cccc(C2CC(=O)N3CN(c4ccccc4F)CSC3=C2C#N)c1 (stereo not drawn),-42%,3.2µM*,3.5µM*,10%,?,-18%,-7%[10.4 µM],19%,-20%,-26%,-6%
O=C(CCSCc1cnn(-c2ccccc2)c1-n1cccc1)NCc1ccccc1F,nt,nt,2%,nt,15%,nt,nt,nt,nt,nt,nt
CC(C)OC(=O)CNc1n[nH]c(=S)[nH]c1=O,-8%,4.5µM*,-1%,1%,5%,-14%,41%,-5%,6%,4%,6%
COc1cc(CN2CCN(Cc3ccc([N+](=O)[O-])cc3)CC2)c([N+](=O)[O-])cc1OC,-1%[11.4 µM],13µM*,-19%,-3%,?,4%,-17%,9%,?,-23%,-11%
COc1cc(Cl)c(C)cc1NC(=S)NN,-32%,20µM*,-16%,5%,-5%,-11%,?,1%,3%,3%,8%
CCOc1ccccc1CNC(=O)c1ccc(CS(=O)Cc2cccc(Cl)c2)o1 (stereo not drawn),nt,nt,1%,nt,20%,nt,nt,nt,nt,nt,nt
Cc1cc(C)cc(NC(=O)C(NCC2CCCO2)c2ccccc2)c1 (stereo not drawn),73%,16µM*,30%,-3%,-1%,-6%,-16%[10.4 µM],8%,-1%,6%,8%
CC(C)c1ccc(S(=O)(=O)N2CCN(CC(=O)c3ccc(O)c(O)c3)CC2)cc1,-32%,13µM*,nt,5%,?,nt,20%,?,?,-28%,-2%
O=C(C1CCN(S(=O)(=O)Cc2ccccc2)CC1)N1CCN(c2ccccc2)CC1,nt,nt,-3%,nt,22%,nt,nt,nt,nt,nt,nt
Cc1ccc(NC(=S)N2CCC(c3ccc(C)cc3)C2)cc1 (stereo not drawn),-38%,16µM*,?,9%,-3%,-5%,-3%[10.4 µM],-15%,11%,7%,18%
Cc1nn2c(=O)cc(COC(=O)c3ccccc3NC(=O)C(C)C)nc2s1,nt,nt,7%,nt,9%,nt,nt,nt,nt,nt,nt
CNCCC1Sc2ccccc2Oc2ccccc21 (stereo not drawn),1%,18µM*,4%,-3%,?,-11%,-9%,4%,-2%,4%,5%
Cc1ccc(OCC(=O)Nc2ccc3nc(SCC(=O)N4CCCC4)sc3c2)cc1C,nt,nt,-1%,nt,14%,nt,nt,nt,nt,nt,nt
CC(C)OC(=O)Nc1ccc2c(c1)N(C(=O)N1CCN(C)CC1)c1ccccc1CC2,127%,16µM*,-1%,?,4%,-25%,8.9µM*,1.8µM*,2%,9%,6%
COc1ccc(C2CC(c3cccc(OC)c3)n3nc(N)nc3N2)cc1 (stereo not drawn),-15%,7%,-4%,1%,-9%,-1%,nt,nt,nt,nt,nt
Cn1c(=O)c2c(nc(N3CCCC3)n2C)n(C)c1=O,-5%,-6%,2%,1%,-12%,9%,nt,nt,nt,nt,nt
Cc1ccc(CNC(=O)C(C)n2nc(C)n3c(cc4sccc43)c2=O)cc1 (stereo not drawn),nt,nt,-2%,nt,17%,nt,nt,nt,nt,nt,nt
O=c1oc2ccccc2cc1-c1cn2cc(Cc3ccc(Cl)cc3)sc2n1,nt,nt,1%,nt,22%,nt,nt,nt,nt,nt,nt
CCn1c(SCC(=O)c2ccc(O)c(O)c2)nnc1-c1ccccc1OC,-22%,3.2µM*,-11%,0%,-10%,2%,?,-1%,-24%,-18%,0%
Cc1cccc(OCCn2ccnc2)c1C,-3%,22µM*,2%,-1%,-13%,20%,10%,1%,-1%,5%,7%
SMILES,AmpC inh no detg,Giardia FBPA inh-1,TbPYK inhibitor,LmPK inh,AmpC detergent,RE007 growth inh,Giardia growth,Mammal cell tox,Giardia FBPA inh-2,Rabbit aldolase,GAPDH counter
COc1cc(C(=O)NC(=S)Nc2nccs2)cc(OC)c1OC,-19%,14µM*,-1%,-2%,3%,1%,?,-1%,-4%,13%,-6%
CC1CCOC(c2coc3ccccc3c2=O)O1 (stereo not drawn),-13%,2%,-2%,?,-3%,-28%,nt,nt,nt,nt,nt
O=C(Nc1nc(-c2ccccn2)cs1)c1ccc2c(c1)OCCO2,-21%,18µM*,2%,4%,6%,-19%,-24%[10.4 µM],?,11%,-3%,-11%
CCOC(=O)N1CCc2c(sc(NCc3ccc(N(C)C)cc3)c2C(=O)Nc2ccc(OC)cc2)C1,nt,nt,?,nt,1%,nt,nt,nt,nt,nt,nt
CCOC(=O)N1CCC(NC(=O)c2ccc(CO)c(C(=O)NC3CCN(C(=O)OCC)CC3)c2)CC1,13%,-2%,1%,-8%,?,-2%,nt,nt,nt,nt,nt
COc1ccc(-c2csc(N(CCCN(C)C)C(=O)c3ccccc3C)n2)cc1,257%,?,9%,-1%,5%,-27%,nt,nt,nt,nt,nt
O=C(Nc1ccc(Br)cc1)N1CCC(CN2CCCC2)CC1,nt,nt,4%,nt,-8%,nt,nt,nt,nt,nt,nt
